Values joined by “and” are separate entries in the source; they are usually repeats but may differ in a detail not shown here. Equal values may be shown once. Inconclusive results are not listed. Where a call stands in place of a potency, no number is given. Active and inactive are the calls of the source. Calls follow the shape of the full dose curve.

Here are results for 40 compounds from PubChem BioAssay (Tox21).
Potency is read from the fitted curve at half-maximal effect.

The nature of this assay: Nuclear factor erythroid 2-related factor 2/antioxidant responsive element (Nrf2/ARE) small molecule agonists: luciferase reporter gene qHTS assay in human keratinocytes (AID 1919969). Also: nearly all actives have a fitted effect of over 35% in size. The conditions noted are these: KeratinoSens HaCaT ARE-luciferase, luminescence, 24 h; series mostly up to 92.4 µM. An excerpt:
National Center for Advancing Translational Sciences [NCATS]
Division of Preclinical Innovation [DPI]
U.S. Environmental Protection Agency [EPA]
National Institutes of Environmental Health Sciences [NIEHS]
National Toxicology Program [NTP]
U.S. Food and Drug Administration [FDA]
Oxidative stress has been implicated in the pathogenesis of a variety of diseases ranging from cancer to neurodegeneration. The antioxidant response element (ARE) signaling pathway plays an important role in the amelioration of oxidative stress. The KeratinoSens (Givaudan, Switzerland) is an in vitro test method which quantifies luciferase induction as a measure of activation of Keap1-Nrf2-antioxidationt/electrophile response element (ARE) dependant pathway in HaCaT human keratinocytes stably transfected with a selectable plasmid. The KeratinoSens assay is a cell-based assay with a reporter cell line to detect potential skin sensitizers by their ability to induce the Nrf2/ARE-response. The activation of the report gene under culture conditions can be detected by ONE-Glo Luciferase Assay System (Promega, Madison, WI). This cell line has been used to screen the Tox21 10K compound library to identify agonists that induce oxidative stress. The cytotoxicity of the Tox21 compound library against the KS-ARE cell line was tested in parallel by measuring the cell viability using CellTiter- Fluor assay system (Promega, Madison, WI) in the same wells.
HaCaT derived cell line KeratinoSens were dispensed at 1,500 cells/5uL/well in 1536-well white wall/solid bottom plates using a Multidrop Combi (ThermoFisher Scientific, Waltham, MA) dispenser. After the assay plates were incubated at 37 C/5% CO2 for 5 h, 23 nL of compounds dissolved in DMSO, positive controls or DMSO only was transferred to the assay plate by a pintool workstation (Kalypsys, San Diego, CA). The plates were incubated at 37 C/5% CO2 for 23 h, followed by addition of 1uL/well of CellTiter-Fluor reagent into the assay plates using a Flying Reagent Dispenser (Aurora Discovery, San Diego, CA) for cell viability readout that measures cytotoxicity. After 1 h incubation at 37 C/5% CO2 the fluorescence intensity was measured using a ViewLux (PerkinElmer, Shelton, CT) plate reader. Then 4uL/well of One-Glo were added using a Flying Reagent Dispenser. After the plates were incubated at room temperature for 30 min, the luminescence intensity in the assay plates was measured using ViewLux plate reader.
In general terms: A reporter such as luciferase makes a cellular process visible.
For `O=C1Cc2cc(Cl)ccc2N1`, the Potency result was “inactive”.
Still for that read-out and setting: then `COC(=O)c1cc(Cl)c(NC(C)=O)cc1OC`, with “inactive”; and `OCCCC1CCCCC1`, with “inactive”.
Turning to `CCC(C)(C)C1CCC(=O)CC1`, the Potency entry is “inactive”.
On the same count and under the same terms, then `O=C(O)C[C@H](NC(=O)OCc1ccccc1)C(=O)O`, with “inactive”.
Still for that read-out and setting: next, `Cn1cnc2c1c(=O)[nH]c(=O)n2C`: “inactive”; `O=C(O)c1ccc(C(=O)O)c(C(=O)O)c1`: “inactive”; `CCCOCCOCCO`: “inactive”.
Still for that read-out and setting: then `OCCCCCCCl`, with “inactive”.
In the case of `Oc1ccc2cc(SSc3ccc4cc(O)ccc4c3)ccc2c1`, the Potency was 68.7 µM (active) and 68.6 µM (active).
Turning to `CCCC(C)CCC(C)=O` (stereo not given), the Potency result was “inactive”.
Same read-out and setting: then `C[C@@H]1CCC[C@H](C)N1CCCC(O)(c1ccccc1)c1ccccn1` (stereo not given in full), with “inactive”.
For `CCC1COC(=O)O1` (stereo not given), the Potency entry is “inactive”.
On to `CCCCCCCCCCCC(=O)N(C)CC(=O)O`, for which the activity, positive = activation was 0.794% [at 8.39 µM] (inactive).
Turning to `CC(=O)c1ccc2ccccc2c1`, the Potency entry was “inactive”.
The same measure, in the same setting: then `CC1CC(OC(=O)c2ccccc2O)CC(C)(C)C1` (stereo not given), with 61.1 µM (active).
The same measure, in the same setting: next, `NS(=O)(=O)c1cc2c(cc1Cl)NC(CC1CCCC1)NS2(=O)=O` (stereo not given): “inactive”; `CC(C)c1cccc(O)c1`: “inactive”.
For `Nc1c(NC/C=C\COc2cc(CN3CCCCC3)ccn2)c(=O)c1=O`, the activity, positive = activation is -5.23% [at 19 µM] (inactive).
For the compound `c1ccc2c(c1)CCC2`, the Potency is 13.7 µM (active).
For `CCCC(=O)CC`, the Potency entry is “inactive”.
For the compound `O=C(Cl)c1ccccc1[N+](=O)[O-]`, the Potency entry is “inactive”.
On the same count and under the same terms, next, `CC(C(=O)O)c1cccc(C(=O)c2ccccc2)c1` (stereo not given): “inactive”; `CCCO`: “inactive”; `CCCCC1CCC(O)CC1` (stereo not given): “inactive”.
Still for that read-out and setting: then `O=C(O)c1ccccc1C(c1ccc(O)cc1)c1ccc(O)cc1`, with “inactive”.
On the same count and under the same terms, then `C[C@H]1C[C@@H](O)CC(C)(C)C1`, with “inactive”; and `O=[N+]([O-])c1ccc(CCO)cc1`, with “inactive”.
Regarding `CCC(=O)O[C@@H]1C[C@H]2CC[C@]1(C)C2(C)C`, the Potency result is “inactive”.
Still for that read-out and setting: next, `CS(C)(=O)=O`: “inactive”.
In the case of `CC1CCc2nccnc21` (stereo not given), the Potency result was “inactive”.
Same read-out and setting: then `O=C(COc1ccc(Cl)cc1)N1CCN(Cc2ccc3c(c2)OCO3)CC1`, with “inactive”; and `O=C1OC(=O)C2CC=CCC12` (stereo not given), with “inactive”.
Regarding `c1ccsc1`, the Potency result is “inactive”.
The same measure, in the same setting: then `COc1ccc(Cl)cc1C`, with “inactive”.
The same measure, in the same setting: next, `O=C[C@H](O)[C@@H](O)[C@H](O)[C@H](O)CO`: “inactive”; `NC(=O)c1ccccc1N`: “inactive”; `COC(OC)C(C)c1ccccc1` (stereo not given): “inactive”.
Same read-out and setting: next, `Cc1cc(CCC(=O)OCCOCCOCCOC(=O)CCc2cc(C)c(O)c(C(C)(C)C)c2)cc(C(C)(C)C)c1O`: “inactive”; `Cc1ccc(-c2ccccc2C#N)cc1`: “inactive”.
